# Compound activity deposited in PubChem by National Center for Advancing Translational Sciences (NCATS).
# Many of the other results were omitted from the sample, so hits are more common in it than they were.
# DT40 TDP1 no CPT: qHTS for Inhibitors of human tyrosyl-DNA phosphodiesterase 1 (TDP1): qHTS in cells in absence of CPT; DT40 Tdp1-/- hTDP1 cells, no CPT, ATP luminescence, 48 h; Potency, µM (doses to about 46.2 µM), usual class: inhibitors; actives 15% (n = 420,000); AID 686978, 2013; further: nearly all actives have a fitted effect of over 55% in size
#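 Cells were dispensed at 400 per well, compounds added by pin tool, plates incubated ≥48 hr at 37 °C, then CellTiter-Glo added for 30 min at room temperature before luminescence reading. Line: DT40 Tdp1-/- complemented with hTDP1; camptothecin omitted.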
# 12-LOX inh: Primary qHTS assay for inhibitors of human arachidonate 12S-lipoxygenase (ALOX12): Round 2; Potency, µM (doses to about 108 µM), usual class: inhibitors; actives 1.1% (n = 580,000); purified 12hLO, xylenol orange hydroperoxide absorbance
# Target sequence (P18054 whole entry, looked up): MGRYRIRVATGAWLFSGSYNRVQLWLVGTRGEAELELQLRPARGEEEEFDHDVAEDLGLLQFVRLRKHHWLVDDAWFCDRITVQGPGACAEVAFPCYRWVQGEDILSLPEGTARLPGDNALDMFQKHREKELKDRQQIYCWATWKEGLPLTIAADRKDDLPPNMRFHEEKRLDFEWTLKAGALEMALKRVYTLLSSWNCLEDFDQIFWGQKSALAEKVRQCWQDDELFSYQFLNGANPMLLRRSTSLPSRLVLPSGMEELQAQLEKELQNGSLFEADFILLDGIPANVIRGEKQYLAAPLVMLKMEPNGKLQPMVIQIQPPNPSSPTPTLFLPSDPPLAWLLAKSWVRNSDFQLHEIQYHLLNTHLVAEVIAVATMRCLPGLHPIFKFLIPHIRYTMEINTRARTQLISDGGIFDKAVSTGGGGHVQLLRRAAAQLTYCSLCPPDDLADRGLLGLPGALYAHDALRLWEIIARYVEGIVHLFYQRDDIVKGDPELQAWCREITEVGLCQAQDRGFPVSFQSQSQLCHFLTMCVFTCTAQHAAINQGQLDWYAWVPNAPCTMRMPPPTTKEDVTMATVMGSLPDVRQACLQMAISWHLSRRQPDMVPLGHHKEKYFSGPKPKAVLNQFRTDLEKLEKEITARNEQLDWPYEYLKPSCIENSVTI
#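 Hydroperoxide product was detected by ferrous iron/xylenol orange as the 573 to 405 nm absorbance ratio. Arachidonic acid at 40 uM (final) was turned over for 30 min at room temperature by 150 nM human 12hLO, pH 7.0 Hepes buffer, after 15 min compound preincubation.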
# IL1B secr inh: qHTS for Inhibitors of Inflammasome Signaling: IL-1-beta AlphaLISA Primary Screen. THP-1 LPS/ATP IL-1B secretion, AlphaLISA, 16 h; active compounds read low. activity change, % at 57.5 µM. actives 4.7% (n = 360,000). AID 743279, 2014; in the data active means activity change below about -50%; inconclusive means mostly about -30% to -49%
#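 Secreted IL-1B measured by AlphaLISA bead assay after 16 h compound exposure of THP-1 cells; compounds (final up to 57.5 uM) added 1 h before LPS (250 ng/mL) and ATP (1.25 mM) stimulation; lower signal means less secretion.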
# HT1080NT lethal: qHTS for induction of synthetic lethality in tumor cells producing 2HG: qHTS for the HT-1080-NT fibrosarcoma cell line. HT-1080-NT fibrosarcoma viability, CellTiter-Glo ATP luminescence, 48 h. Potency, µM (top dose mostly 46.1 µM), usual class: cytotoxic. actives 1.6% (n = 360,000);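 further: NT is the 2HG producing partner of a matched IDH1 knockdown line; nearly all actives have a fitted effect of over 55% in size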
#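 Fibrosarcoma NT cells, 750 per well in 5% FBS RPMI, were exposed to compound for 48 hours. Viability: CellTiter-Glo luminescence.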
# DT40 TDP1 CPT: qHTS for Inhibitors of human tyrosyl-DNA phosphodiesterase 1 (TDP1): qHTS in cells in presence of CPT | chicken DT40 Tdp1-/-;hTDP1 cells + 20 nM CPT, ATP luminescence, 48 h | Potency, µM (highest dose often 46.2 µM), most hits filed as inhibitors | actives 12% (n = 420,000) | AID 686979, 2013; further: nearly all actives have a fitted effect of over 55% in size
#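 Chicken DT40 Tdp1-/- cells stably complemented with human TDP1 were seeded at 400 cells/well in medium containing 20 nM camptothecin, exposed to pin-transferred compounds, and grown at 37 °C for at least 48 hr. Viability was read as ATP luminescence.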
# HT1080 IDH1KD tx: qHTS for induction of synthetic lethality in tumor cells producing 2HG: qHTS for the HT-1080-IDH1KD cell line; HT-1080 IDH1 knockdown viability, ATP luminescence, 48 h; Potency, µM (top dose mostly 46.1 µM), actives largely listed as cytotoxic; actives 2% (n = 360,000); AID 686971, 2013
#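 Cytotoxicity counter-line: IDH1KD HT-1080, 48 h, CellTiter-Glo. Curves classed by r2, magnitude and activity.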
# Hits are given with their value; – = inactive; ? = inconclusive; · = not tested or not shown. Unless noted, the call rests on the fitted dose curve; in most records, active means well fitted curve in the direction sought with a large enough effect; inconclusive means small, poorly fitted or top-dose-only effect, or another doubt; inactive means no such curve, though single readings can be large; an effect the other way counts as inactive or inconclusive.
SMILES,DT40 TDP1 no CPT,12-LOX inh,IL1B secr inh,HT1080NT lethal,DT40 TDP1 CPT,HT1080 IDH1KD tx
O=C(Nc1ccccc1C(=O)NC1CCCCC1)c1ccccc1,?,–,–,–,?,–
C[C@@H](CSc1ccccc1)CN1CC[C@H](C(C)(C)C)CCC1=O,18µM,–,–,–,?,–
O=C1CC(c2ccccc2)N(C(=O)CNC(=O)c2ccsc2)CCCCCCN1 (stereo not given),·,–,·,·,·,·
CCOP(=O)(OCC)C(NC(C)=O)C(=O)c1ccccc1 (stereo not given),3.7µM,–,–,–,–,–
CN(C)c1ccc(/C=C2/C(=O)Nc3ccccc32)cc1,?,–,·,·,?,·
N#CCCCN1C(=O)C(=C(C#N)C#N)c2ccccc21,?,?,–,–,16.4µM,–
COc1cc(-c2noc(CCC(=O)Nc3cccnc3)n2)cc(OC)c1OC,–,–,–,–,–,–
CCCCc1ccc(-n2c(Cc3cccs3)n[nH]c2=S)cc1,?,?,–,–,?,–
FC(F)(F)c1cccc(CSc2cccc3cccnc23)c1,·,–,·,·,·,·
CCCC(=O)NCCc1nc2ccccc2n1Cc1c(F)cccc1Cl,15µM,–,·,·,21µM,·
CN(C)CCNS(=O)(=O)c1ccc(N2CCN(c3ccc(F)cc3)CC2)c([N+](=O)[O-])c1,13µM,–,-73.5,?,13µM,18.4µM
COc1ccc(C(=O)N2CCC3(CC2)NC(=O)N(c2ccccc2Cl)N3)cc1,·,2.24µM,·,·,·,·
O=C(CCN1C(=O)C2C3C=CC(C4CC34)C2C1=O)Oc1ccc(Br)cc1 (stereo not given),–,–,–,–,–,–
O=C(C[C@H]1C[C@H](C(=O)N2CCOCC2)[C@@]2(CCC3CCCC3)c3[nH]c4ccc(Cl)cc4c3CCN2C1=O)NCCc1ccccn1,16µM,–,–,–,16µM,–
COc1ccc2c3c(n(C)c2c1)[C@H](CO)N(C(C)=O)CC31CCN(C(=O)C2CCOCC2)CC1,·,–,·,·,·,·
CCCC[C@@H]1CNCCN1CCc1cccc2ccccc12,18.4µM,–,?,–,23.1µM,–
Cc1cc(C(=O)NNc2ccc(Cl)cc2)no1,?,?,–,2.3µM,–,2.6µM
COC(=O)C1=C(C)N(Cc2ccccc2)C(=NCc2cccc(Cl)c2)N[C@H]1c1cccc(F)c1,3.7µM,·,?,?,2.6µM,?
Cc1cc(C(=O)CCl)c(C)n1Cc1ccco1,2.6µM,–,-97,?,2.6µM,?
CS(=O)(=O)Nc1cccc(-c2nc(Nc3ccc(F)cc3)c3ccccc3n2)c1,4.11µM,?,·,·,5.8µM,·
CCOC(=O)N1CCN(C(=O)c2ccccc2NC(=O)COc2ccccc2)CC1,16µM,–,–,–,?,–
COc1ccc(N2CCN(S(=O)(=O)c3ccc4c(c3)C(C(C)C)C(=O)N4)CC2)cc1 (stereo not given),8.2µM,?,·,·,18.4µM,·
CCOC(=O)c1cc(-c2ccccc2)sc1NC(=O)COC(=O)c1cccc(S(N)(=O)=O)c1,10µM,–,–,–,?,?
Oc1ccccc1C=Nc1cc(C(F)(F)F)ccc1Oc1ccc(Cl)cc1,·,–,·,·,·,·
O=C1NC2(CCCN(C(=O)c3ccc(F)cc3)C2)Oc2ccccc21 (stereo not given),·,–,·,·,·,·
COc1ccc(CC(=O)NCCc2csc(-c3ccc(C(F)(F)F)cc3)n2)cc1,·,–,·,·,·,·
